# Bioassay records deposited in PubChem BioAssay by National Center for Advancing Translational Sciences (NCATS).
# TDP1 cell noCPT: qHTS for Inhibitors of human tyrosyl-DNA phosphodiesterase 1 (TDP1): qHTS in cells in absence of CPT. 420,000 tested, 15% active. Potency, µM (series often up to 46.2 µM), without a hit: at the highest dose activity change, negative = growth inhibition, actives largely listed as inhibitors. DT40 Tdp1-/- hTDP1 cells, no CPT, ATP luminescence, 48 h; also: potency is read from the fitted curve at half-maximal effect; % is scaled to controls: 0 for no effect and ±100 for the full control effect; nearly all actives have a fitted effect of over 55% in size
#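 Growth kinetics read by CellTiter-Glo luminescence after ≥48 hr at 37 °C. Cells: DT40 Tdp1-/- stably carrying human TDP1, 400 per well, compound exposure in the absence of CPT (DMSO vehicle).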
# DRD3 antagonist: blocks the human D3 dopamine receptor. max response, negative = inhibition, %. D3R cells, DiscoveRx beta-arrestin luminescence, antagonist mode; hits give low values. 360,000 tested, 2.5% active. AID 652054. P35462; in the data active = max response below about -50%; inconclusive = no clear call, values can overlap the other calls; also: % is scaled to controls: 0 for no effect and ±100 for the full control effect
# Target sequence (P35462 whole entry, looked up): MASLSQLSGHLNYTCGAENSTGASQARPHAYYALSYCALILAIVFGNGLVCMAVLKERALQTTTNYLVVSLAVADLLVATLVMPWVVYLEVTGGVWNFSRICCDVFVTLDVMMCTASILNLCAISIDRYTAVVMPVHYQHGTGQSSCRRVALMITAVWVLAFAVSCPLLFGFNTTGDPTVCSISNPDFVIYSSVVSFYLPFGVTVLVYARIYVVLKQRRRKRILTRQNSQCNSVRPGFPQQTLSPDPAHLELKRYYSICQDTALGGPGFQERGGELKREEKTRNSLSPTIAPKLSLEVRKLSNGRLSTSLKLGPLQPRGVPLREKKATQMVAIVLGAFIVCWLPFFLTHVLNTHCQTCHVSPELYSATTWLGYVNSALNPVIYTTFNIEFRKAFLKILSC
#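 Cells expressing the human receptor were seeded at 1500 cells/well, incubated overnight at 37 degrees C in 5% CO2, then exposed to library compounds with dopamine controls for 90 minutes at 37 degrees C before luminescent detection.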
# DT40 TDP1 CPT: growth inhibition of DT40 Tdp1-/-;hTDP1 cells with camptothecin (screen for TDP1 inhibitors); Potency, µM (titrated, usually from 46.2 µM), for the others: at the top dose activity change, negative = growth inhibition, most hits filed as inhibitors; chicken DT40 Tdp1-/-;hTDP1 cells + 20 nM CPT, ATP luminescence, 48 h; 420,000 tested, 12% active; also: potency is read from the fitted curve at half-maximal effect; % is scaled to controls: 0 for no effect and ±100 for the full control effect; nearly all actives have a fitted effect of over 55% in size
#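 Chicken DT40 Tdp1-/- cells complemented with human TDP1, 400 cells/well, exposed to compounds plus 20 nM camptothecin for at least 48 h at 37 C; viability read as ATP content by CellTiter-Glo luminescence.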
# ClpP mod: qHTS Assay for Activators of ClpP | ATP-dependent Clp protease proteolytic subunit (Bacillus subtilis (strain 168)), P80244 | purified B. subtilis ClpP, FRET peptide cleavage, 20 min | Potency, µM (highest dose often 57.5 µM), without a hit: top-dose activity change, negative = active | 340,000 tested, 1.9% active | AID 651965, 2013; active = well fitted falling curve with a large enough effect; inconclusive = small, poorly fitted or top-dose-only effect; inactive = no such curve, though single readings can be large or run the other way; also: potency is read from the fitted curve at half-maximal effect; the source files actives as falling curves though it sought activators and does not explain the sign; nearly all actives have a fitted effect of over 65% in size
#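 Purified B. subtilis ClpP, 10 microg/mL final in Tris/HCl pH8 with KCl, BSA, glycerol and Tween-20, cleaved an Abz/nitrotyrosine-quenched decapeptide. Fluorescence (ex 320, em 430) was read at 0 and 20 min at room temperature. Delta was normalized to 5.8 microM ADEP and DMSO/no-enzyme controls.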
# DRD3 agonist: agonists of human D3 dopamine receptor; P35462; D3R DiscoveRx beta-arrestin cells, luminescence, 90 min; max activation, %; 410,000 tested, 0.58% active; in the data active = max activation above about 30%; also: 0% is about no effect
#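 Cells at 1500/well, incubated overnight, then treated with pinned compounds (dopamine as control) for 90 min at 37 degrees C. DiscoveRx reagent added for 30 - 60 minutes at room temperature; luminescence read.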
# IL-1B inflam inh: inflammasome signaling inhibition, IL-1 beta readout; THP-1 LPS/ATP IL-1B secretion, AlphaLISA, 16 h; hits give low values; activity change, % at 57.5 µM; 360,000 tested, 4.7% active; AID 743279; in the data active = activity change below about -50%; inconclusive = mostly about -30% to -49%; also: % is scaled to controls: 0 for no effect and ±100 for the full control effect
#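 Secreted IL-1B measured by AlphaLISA bead assay after 16 h compound exposure of THP-1 cells; compounds (final up to 57.5 uM) added 1 h before LPS (250 ng/mL) and ATP (1.25 mM) stimulation; lower signal means less secretion.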
# * hit, by the source's call; ? = inconclusive; / = not tested or not shown. Shown are actives, neighbours in structure and some others; about 21% of the full set was active somewhere. Unless noted, calls follow the shape of the dose curve; as a rule, active = well fitted inhibition curve with a large enough effect; inconclusive = small, poorly fitted or top-dose-only effect; inactive = flat fitted curve, though single readings scatter.
SMILES,TDP1 cell noCPT,DRD3 antagonist,DT40 TDP1 CPT,ClpP mod,DRD3 agonist,IL-1B inflam inh
CCN1CCN(CCCNC(=O)CCC(=O)N2CCOc3ccc(Cl)cc32)CC1,8%,3,1%,-1%,-8,-15
COc1cc(/C=N/n2c(-c3ccccc3)n[nH]c2=S)cc(OC)c1OC,?,?,2%,/,-4,51
O=C(Nc1ccc2c(c1)OCCO2)C1c2ccccc2OCC(=O)N1C1CC1 (stereo unspecified),-17%,23,10%,-2%,4,33
Cc1nn(CC(=O)NNC(=O)c2cccc(Br)c2)c(C)c1[N+](=O)[O-],5%,-3,3%,-2%,-2,2
CCOc1cc(CNCCSc2nnnn2-c2ccccc2)ccc1OC,10µM*,/,12µM*,4%,-12,/
CC(=O)NC(c1ccc(N(C)C)cc1)c1cc(Cl)c2cccnc2c1O (stereo unspecified),6.5µM*,-19,4.6µM*,-5%,7,61
CCOc1ccc(-n2c(C)nc3c(cnn3-c3ccc(Cl)cc3)c2=O)cc1,-21%,2,-12%,1%,2,24
CC1(C(=O)NS(=O)(=O)c2ccc(F)cc2F)CCN1C(=O)Cc1cc(F)ccc1F (stereo unspecified),-21%,?,-11%,3%,-7,11
Cc1ccc(N2CCN(C(=O)c3cn(C)c4ccc(S(=O)(=O)N(C)C)cc4c3=O)CC2C)cc1 (stereo unspecified),-37%,/,1%,-5%,-13,/
CCN(CC)c1nc(C#N)nc(N2CCOCC2)n1,10µM*,/,10µM*,1%,/,/
O=C(Nc1nnc(S(=O)(=O)N2CCN(c3ccc(F)cc3)CC2)s1)c1ccc(Cl)cc1,-24%,/,-29%,-1%,5,/
CC1CCCCN1CCCNC(=O)c1[nH]c2ccccc2c1Sc1ccc(Cl)cc1 (stereo unspecified),13µM*,/,10µM*,-1%,0,/
Cc1cc(C)nc(/N=C(\N)Nc2ccc(F)c([N+](=O)[O-])c2)n1,?,0,?,-2%,-4,-92*
Cc1oc(C(C)(C)C)cc1C(=O)N1CCN(c2ncccc2C(F)(F)F)CC1,23µM*,21,?,0%,15,-6
CC(=O)Nc1ccc(NC(=O)C2c3ccccc3Oc3ccccc32)cc1,-2%,0,14%,/,3,-3
CCOC(=O)N1CCN(S(=O)(=O)N2CCCC(C(=O)NCc3ccc(OC)cc3)C2)CC1 (stereo unspecified),-20%,-2,-21%,/,-7,23
Cc1cccc(C)c1-n1ncc(C(=O)O)c1C1CCN(C(=O)OC(C)(C)C)CC1,-2%,/,-1%,-1%,4,/
C=CCNc1nnc(SC2CC(=O)N(c3ccc(OC)cc3)C2=O)s1 (stereo unspecified),4.6µM*,60,3.7µM*,-3%,-11,-11
COc1ccccc1S(=O)(=O)Cc1ccc(C(=O)N2CCN(c3cccc(Cl)c3)CC2)o1,5.8µM*,60,6.5µM*,1%,6,14
COc1ccc(C(=O)NCC(c2ccc(N(C)C)cc2)N2CCc3ccccc32)cc1 (stereo unspecified),8.2µM*,/,7.3µM*,-14%,5,/
CCCCOC(=O)c1c(N)n(-c2ccc(OC)cc2OC)c2nc3ccccc3nc12,16µM*,/,12µM*,-14%,3,/
COCc1ccc(C(=O)NCC2(N3CCCCC3)CCCCC2)cc1,23µM*,-1,?,/,-4,6
S=c1[nH]cc(-c2ccccc2)n1-c1ccccc1Cl,?,6,?,-2%,4,-10
CCOP(=O)(OCC)c1nc(-c2ccc(Cl)cc2Cl)oc1N1CCOCC1,?,-8,?,-18%,-3,-20
Cc1nn(-c2ccccc2)c(C)c1/C=N/NC(=O)c1cc(-c2cccs2)[nH]n1,0.0082µM*,-18,0.82µM*,-5%,-1,74
COc1ccc(N(C(=O)c2ccc(Cl)cc2)C2=CC3CCC(C2)N3C)cc1 (stereo unspecified),-26%,-1,-19%,1%,-3,-1
Cc1cccc(NC2=C(NCCO)C(=O)c3ccccc3C2=O)c1,21µM*,-27,16µM*,6%,-9,-57*
